Laboratory results reported in paper PMC13494018.

B1: d6r1_design_ppi_138_dldesign_0_cycle1_af2pred (protein)
chain: GKKKEEAEKLIKEAKEVKEKAEEAAKLAKELGNEEAAKAAQKAIEEAEKAIEAAKEGKLEEARLHLAKAKGYLLRAQGLIANKLAAA
B2: d6r1_design_ppi_373_dldesign_0_cycle1_af2pred (protein)
chain: EKEELIKKAKEALEKAKKAAKEAAADPELAKKAKKLAEEAKKAVEKAKKSGKEEAKKLAEKAKAAAAKAEAYALLAQGRAAA
B3: d6r1_design_ppi_3_dldesign_0_cycle0_af2pred (protein)
chain: EEELARAAEAARRQAEVAEALAEQAAAADPANQPLADEARRLAERARELAERGATVEEIREALLEVSRAAARAAAALNAAVAA
B4: d6r1_design_ppi_62_dldesign_0_cycle0_af2pred (protein)
chain: VEEARALAESAEQAAEAGSYLLAALNLERAVRLAEELARRGEGLEEVRRIAERVAEVAKRVAESPEVRERAEEILRRAKRIIEEI
B5: d6r1_design_ppi_2_dldesign_0_cycle0_af2pred (protein)
chain: EEERRRAIEAAEGAVEAARKNLELFREAHPEATEEIARLEARVEEARREAERAREEGASVEEARRVLERARAVQAEITRALHRANLA
B6: d6r1_design_ppi_82_dldesign_0_cycle1_af2pred (protein)
chain: AAATQQQLTQAVRDALLARVAAVAADPSQAELLRRVTRSAVLMMGALEGLEGARAFAERAIAAAAAVGPEAAAAVREGAREGLEEYAA
B7: d6r1_design_ppi_463_dldesign_0_cycle1_af2pred (protein)
chain: GPFEAAYAEALAEVEAEIAALKAEAEKVAAAGKKTGKTAEAAAKAEELKAKAAELEAQKESIAAQRAFRRLAAQTAAQAAAA
B8: d6r1_design_ppi_270_dldesign_0_cycle1_af2pred (protein)
chain: EEEKREAAREITERAIEEIRAAAERAAAAGQPGAGVEAGMKIGAEAVRRVREKGTEELAEEAARRMNAALAEAIRAAMALAR
B9: d6r1_design_ppi_2_dldesign_0_cycle1_af2pred (protein)
chain: AEAKKKAIEDAEGAAEAAKKFLDLFKEAFPEAKETIAALQAKVEAAKKAAEKARKEGADVATAQAVLDQARAVQVDIINALNEATRS
B10: d6r1_design_ppi_583_dldesign_0_cycle1_af2pred (protein)
chain: MNIEELTALAEEHEAKAKALAAAGAPAIEVVSAATLAVRYYNEAAKLLAKIDPAKAKEYTAKAEAIRAAAAAYIRAQLARSAAA
B11: d6r1_design_ppi_13_dldesign_0_cycle1_af2pred (protein)
chain: AAEAKAAEKAARAELAKLRAVAAANPVHGGEILLAVARAAAEVNRLIAKGLAGTPEEAKAAAEAAKAAVAKARAEAAALA
B12: d6r1_design_ppi_222_dldesign_0_cycle1_af2pred (protein)
chain: SAEAAALKEEAEKLGKEALAAAEELKKVDPEKGERLKSQIKGLELQAISSYDLAAVNPAALATAKKAREQLEKLGREAKEAV
B13: d6r1_design_ppi_197_dldesign_0_cycle0_af2pred (protein)
chain: AAELAALEAEFRDQLEVARQAARFSPASAAAFLAGVAASLRRRLPPALGAAFAARADAAAAAARLLGEDPAAGEALFAAVLA
B14: d6r1_design_ppi_377_dldesign_0_cycle0_af2pred (protein)
chain: EEERRRAEELRRRAEEAIERIRASTPEEAARIAGELVAWLGEEARAGTPELAEEARREMARVTREAARVLA
B15: d6r1_design_ppi_518_dldesign_0_cycle0_af2pred (protein)
chain: SAATLAQYNQLSGQASRLLMQAAQTGSVELAQQALQYAQQALQLAQQASANNAEGAKQLLEIAQATLAAVQ
B16: d6r1_design_ppi_575_dldesign_0_cycle0_af2pred (protein)
chain: SAEEEAAKEEAKAVLAQAEAILEQAKALAAQQPWAAGIAALARTAIRLAKESLEKGLELLPDAKALTEAAAGIVAAA
B17: d6r1_design_ppi_239_dldesign_0_cycle1_af2pred (protein)
chain: DKAVLEEAEKVFKEALAVAEEIVAEGAKNPAYAAFAKAFAKQLKAQLAEAKKLTPEEALKAAKKLLDAAKQALKLVSE
B18: d6r1_design_ppi_593_dldesign_0_cycle1_af2pred (protein)
chain: SKNVELAEKAQEVVKRAKEVGKLVPEKAEEIISTSNQALAYALNPHTVAKGEKLLEEATKLVEEAEKEAK
B19: d6r1_design_ppi_377_dldesign_0_cycle1_af2pred (protein)
chain: MEDEELAEKIRERAKEAIAQIRASSPEQAALLAGTLVAEFGEWARSGTPEVAAVAHEEMNRVTGEAAKVIA
B20: d6r1_design_ppi_478_dldesign_0_cycle1_af2pred (protein)
chain: AAARAAAQQLLMEVAEELIKLGAKEAARLALRAIGLLLSDPAQGVAAAKEAAKKAKEEAPENGEELAKKLEEAAKLAAA
B21: d6r1_design_ppi_30_dldesign_0_cycle0_af2pred (protein)
chain: EKEEIIKKAKELKEQAEKVLAEDVSPLAKKVAEQAIKHAEKAIEAAKAGDLEEAKAHLSSAEAFVLGLTR
B22: d6r1_design_ppi_463_dldesign_0_cycle0_af2pred (protein)
chain: GLIEELLAEARAEVEAEIAARREEARRLAAEGEESEDTEEKRARAEELLAEAAEREAQADSIAAQAAFRRAAELTRQLAAAA
B23: d6r1_design_ppi_311_dldesign_0_cycle1_af2pred (protein)
chain: MTPEEVAARAAELLAWLRAQAALDPEMAALGAAGLELVLAHSPELAARAVRQLERARRMPPADALRVGALIAQAYAAQVERARA
B24: d6r1_design_ppi_575_dldesign_0_cycle1_af2pred (protein)
chain: GAALAAQRAEAREVLARARAIEAQAQALAATQPAAAGIGSLARQAIELASRSLEEGLELLPSARALVEVAAGIVAAA
B25: d6r1_design_ppi_251_dldesign_0_cycle0_af2pred (protein)
chain: DAARALLLRTAENAAQMLRLLGVDEATAEAVLARLTAAAAAGPAAFAAAARAAAAELEAQPSLNARTAGAALRTAAATAEAEIAAL
B26: d6r1_design_ppi_468_dldesign_0_cycle1_af2pred (protein)
chain: AQAALDAAIAAARAAAALAREAGDDTAAAFFESAALVLEGGPANMPLAIRLTEAGIRSARARLDPATAAKVAALGEAAIAAARAAAAA
B27: d6r1_design_ppi_243_dldesign_0_cycle1_af2pred (protein)
chain: AEAVARAARDARAQIELAEALLKQGLAAAKTDPAQALLAYNAALAAARSAVRIAARAPEVLEEARAALAAVEAAKAKVQAQAA
B28: d6r1_design_ppi_484_dldesign_0_cycle1_af2pred (protein)
chain: GEEAERESKEALERVRELLRRLNELAAQRAAHPAELRATAAALVEAGKEALANPNASEEAKQLGAFGVTLGQTVLAALDAAAA
B29: d6r1_design_ppi_229_dldesign_0_cycle0_af2pred (protein)
chain: EEARELARRTAEEAEELIKKALPEEDRELAELAGDLVRAGAEAATTNPAQGRAAFRTAAGILRSAGAEEAAEEVERRMEEMLRRIA
B30: d6r1_design_ppi_51_dldesign_0_cycle0_af2pred (protein)
chain: ALAEAQKQLAQARALVLGAEAAVEHAERSSPEEGRRALAAARDLIAQAKEKAKAAAKHPETKAEAEKLLKEAEKLEARAAAVEAAL
B31: d6r1_design_ppi_198_dldesign_0_cycle1_af2pred (protein)
chain: GEAEKVEKAKEKAAEKINEALALASKGAIEGDVEKVKEAKEILKEAVKEAKAVSPEAAKYAEELAKKAEEIIEAMEKSAKAAA
B32: d6r1_design_ppi_381_dldesign_0_cycle1_af2pred (protein)
chain: DEARAIIVSSLSEAAALDPAVAPLAMRAAALSINPATAAAAMAEAIAAMRAAGATVPEVAALADRAEAAA
B33: d6r1_design_ppi_617_dldesign_0_cycle0_af2pred (protein)
chain: AAARAQALLNEALALLFEAAARSRDGAPILRAASLAAQGFLTGEAAPEALAYIEAVAKEHPEVRELILEAARLFAEAAAL
B34: d6r1_design_ppi_397_dldesign_0_cycle1_af2pred (protein)
chain: GEEEEEKKRKEEIKKAIKEAAEKAKEAGPAETRPEIEAAEKLALEDPKAGMNRLLAIGAREPATAPYLVEGAEKVSALLKS
B35: d6r1_design_ppi_203_dldesign_0_cycle1_af2pred (protein)
chain: AQEQVVKEAQQLLLAASQAISKALVRAAQGTLQQADIEAAQKLIEAAAKAAEKAPPEAKARLNKGVEGLKELLEGALQTAKLAK
B36: d6r1_design_ppi_11_dldesign_0_cycle1_af2pred (protein)
chain: EMEKAQKELLEAANKAMTTLFKAAAAASAKGDNATAGQLVEAAGEVSKLAKEAVKKSPEAMKEAAKKLKEAAAAGAKLGAA
B37: d6r1_design_ppi_232_dldesign_0_cycle0_af2pred (protein)
chain: AEEFAEEAKKELEEIEKMIKEGEARADGEQIAVEAIEKAGEALKKAKEFKKKDPKVGEEAAKEFLKAINEATKAANAKAAAA
B38: d6r1_design_ppi_398_dldesign_0_cycle0_af2pred (protein)
chain: STAASLATGARVIANLFERAIEAAADPATRAEAEGLARSAAEIGALIGPELAAIAEAGLAAIGDLAAMRAELERVRALAAAA

target: CD276, Q5ZPR3
Sequence (Q5ZPR3 whole entry): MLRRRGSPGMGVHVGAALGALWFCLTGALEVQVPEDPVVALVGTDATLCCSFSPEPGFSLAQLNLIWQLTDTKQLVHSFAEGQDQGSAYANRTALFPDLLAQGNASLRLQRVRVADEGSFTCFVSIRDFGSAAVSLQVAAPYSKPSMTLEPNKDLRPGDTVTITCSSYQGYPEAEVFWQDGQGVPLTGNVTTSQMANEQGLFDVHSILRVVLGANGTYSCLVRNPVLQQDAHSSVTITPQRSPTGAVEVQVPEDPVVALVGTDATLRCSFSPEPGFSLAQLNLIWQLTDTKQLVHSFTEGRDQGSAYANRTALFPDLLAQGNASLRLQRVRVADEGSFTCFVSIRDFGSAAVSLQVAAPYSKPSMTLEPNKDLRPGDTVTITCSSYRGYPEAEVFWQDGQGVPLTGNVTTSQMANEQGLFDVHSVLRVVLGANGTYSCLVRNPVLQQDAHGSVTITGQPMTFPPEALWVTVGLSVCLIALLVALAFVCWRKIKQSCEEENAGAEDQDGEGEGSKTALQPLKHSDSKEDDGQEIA

Binding in a display sort, inactive:
B1 not found
B2 not found
B3 not found
B4 not found
B5 not found
B6 not found
B7 not found
B8 not found
B9 not found
B10 not found
B11 not found
B12 not found
B13 not found
B14 not found
B15 not found
B16 not found
B17 not found
B18 not found
B19 not found
B20 not found
B21 not found
B22 not found
B23 not found
B24 not found
B25 not found
B26 not found
B27 not found
B28 not found
B29 not found
B30 not found
B31 not found
B32 not found
B33 not found
B34 not found
B35 not found
B36 not found
B37 not found
B38 not found
